# In PubChem BioAssay:
# Values joined by “and” are separate entries in the source; they are usually repeats but may differ in a detail not shown here. Equal entries are not always repeated. More than one record can exist for a structure, and the calls need not agree. Active and inactive are the calls of the source.
# How the values were obtained:
# [1] = system: PRMT1 (protein arginine N-methyltransferase 1); test: small molecules binding arginine methyltransferase PRMT1 – biochemical, small-molecule microarray, 635 nm fluorescence, primary screen (AID 1088); conditions: higher = more signal;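 note: binding of Prmt1 protein to compounds spotted on small-molecule microarray slides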
# [2] = growth effects on S. cerevisiae YJM789 – YJM789 clinical isolate, OD600, 24 h, basal, primary screen (AID 1089); conditions: higher = more signal, called active from +8 up or from −8 down;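 note: growth of clinical yeast isolate S. cerevisiae YJM 789 seeded 1000 cells per well; test concentration not given here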
# [3] = S. pombe growth modifiers, basal conditions – strain 972, OD600, 24 h, no modulator, primary screen (AID 1090);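 note: basal condition with compound alone and no growth modifier present; test concentration not given here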; conditions: S. pombe 972 growth, higher = more signal, called active from +8 up or from −8 down
# [4] = budding yeast growth modifiers under rapamycin – strain BY4716, OD600, 96 h, primary screen (AID 1091); note: test concentration not given here; conditions: S. cerevisiae BY4716 + rapamycin, higher = more signal, called active from +8 up or from −8 down
# [5] = target: Torsin-1A-interacting protein 2 (Homo sapiens) (UniProt Q8NFQ8); test: small molecules binding lysate-expressed LULL1 – cell lysate, human LULL1 lysate, 635/667 nm fluorescence, primary screen (AID 1092); conditions: small-molecule microarray, hLULL1 lysate binding, 635 nm fluorescence; higher = more signal;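 note: probe is lysate of COS7 cells overexpressing human LULL1; score merges per-feature 667 nm fluorescence with signal-to-noise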
# Sequence of Torsin-1A-interacting protein 2 (Homo sapiens) (Q8NFQ8 whole entry, looked up): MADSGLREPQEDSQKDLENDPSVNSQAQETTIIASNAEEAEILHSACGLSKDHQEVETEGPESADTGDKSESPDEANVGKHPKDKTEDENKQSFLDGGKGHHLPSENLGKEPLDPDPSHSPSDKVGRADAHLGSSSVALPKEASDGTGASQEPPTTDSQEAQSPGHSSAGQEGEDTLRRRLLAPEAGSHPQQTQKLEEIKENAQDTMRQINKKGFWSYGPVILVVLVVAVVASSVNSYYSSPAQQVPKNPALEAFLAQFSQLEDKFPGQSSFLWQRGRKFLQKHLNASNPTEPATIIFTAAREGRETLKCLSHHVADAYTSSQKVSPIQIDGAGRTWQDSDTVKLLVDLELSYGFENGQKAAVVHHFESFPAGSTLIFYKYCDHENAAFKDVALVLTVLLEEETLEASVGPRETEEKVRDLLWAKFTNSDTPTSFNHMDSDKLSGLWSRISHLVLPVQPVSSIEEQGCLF
# [6] = optical density change of DRC41 E. coli – strain DRC41, OD650, 24 h, E. coli filamentation project, primary screen (AID 1093);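 note: MC1000 strain lacking acrAB efflux and sulA so SOS filamentation is blocked; test concentration not given here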; conditions: E. coli DRC41 growth, higher = more signal, called active from +8 up or from −8 down
# [7] = probe aLefty2 binding to arrayed compounds – biochemical, biotinylated probe, 635/667 nm fluorescence, primary screen (AID 1094); conditions: small-molecule microarray, higher = more signal;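 note: score merges spot fluorescence near 667 nm with spot signal-to-noise ratio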
# [8] = system: Noggin (protein binding on small-molecule microarray); test: small molecules binding Noggin protein – biochemical, 635/667 nm fluorescence, primary screen (AID 1095); conditions: 635 nm fluorescence, higher = more signal;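 note: score merges 667 nm feature fluorescence with signal to noise over triplicate slides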
# [9] = target: Neurogenic locus notch homolog protein 3 (Homo sapiens) (UniProt Q9UM47); test: small molecules binding NOTCH3 protein – biochemical, 635/667 nm fluorescence, primary screen (AID 1096); conditions: small-molecule microarray, 635 nm fluorescence, higher = more signal
# Sequence of Neurogenic locus notch homolog protein 3 (Homo sapiens) (Q9UM47 whole entry, looked up): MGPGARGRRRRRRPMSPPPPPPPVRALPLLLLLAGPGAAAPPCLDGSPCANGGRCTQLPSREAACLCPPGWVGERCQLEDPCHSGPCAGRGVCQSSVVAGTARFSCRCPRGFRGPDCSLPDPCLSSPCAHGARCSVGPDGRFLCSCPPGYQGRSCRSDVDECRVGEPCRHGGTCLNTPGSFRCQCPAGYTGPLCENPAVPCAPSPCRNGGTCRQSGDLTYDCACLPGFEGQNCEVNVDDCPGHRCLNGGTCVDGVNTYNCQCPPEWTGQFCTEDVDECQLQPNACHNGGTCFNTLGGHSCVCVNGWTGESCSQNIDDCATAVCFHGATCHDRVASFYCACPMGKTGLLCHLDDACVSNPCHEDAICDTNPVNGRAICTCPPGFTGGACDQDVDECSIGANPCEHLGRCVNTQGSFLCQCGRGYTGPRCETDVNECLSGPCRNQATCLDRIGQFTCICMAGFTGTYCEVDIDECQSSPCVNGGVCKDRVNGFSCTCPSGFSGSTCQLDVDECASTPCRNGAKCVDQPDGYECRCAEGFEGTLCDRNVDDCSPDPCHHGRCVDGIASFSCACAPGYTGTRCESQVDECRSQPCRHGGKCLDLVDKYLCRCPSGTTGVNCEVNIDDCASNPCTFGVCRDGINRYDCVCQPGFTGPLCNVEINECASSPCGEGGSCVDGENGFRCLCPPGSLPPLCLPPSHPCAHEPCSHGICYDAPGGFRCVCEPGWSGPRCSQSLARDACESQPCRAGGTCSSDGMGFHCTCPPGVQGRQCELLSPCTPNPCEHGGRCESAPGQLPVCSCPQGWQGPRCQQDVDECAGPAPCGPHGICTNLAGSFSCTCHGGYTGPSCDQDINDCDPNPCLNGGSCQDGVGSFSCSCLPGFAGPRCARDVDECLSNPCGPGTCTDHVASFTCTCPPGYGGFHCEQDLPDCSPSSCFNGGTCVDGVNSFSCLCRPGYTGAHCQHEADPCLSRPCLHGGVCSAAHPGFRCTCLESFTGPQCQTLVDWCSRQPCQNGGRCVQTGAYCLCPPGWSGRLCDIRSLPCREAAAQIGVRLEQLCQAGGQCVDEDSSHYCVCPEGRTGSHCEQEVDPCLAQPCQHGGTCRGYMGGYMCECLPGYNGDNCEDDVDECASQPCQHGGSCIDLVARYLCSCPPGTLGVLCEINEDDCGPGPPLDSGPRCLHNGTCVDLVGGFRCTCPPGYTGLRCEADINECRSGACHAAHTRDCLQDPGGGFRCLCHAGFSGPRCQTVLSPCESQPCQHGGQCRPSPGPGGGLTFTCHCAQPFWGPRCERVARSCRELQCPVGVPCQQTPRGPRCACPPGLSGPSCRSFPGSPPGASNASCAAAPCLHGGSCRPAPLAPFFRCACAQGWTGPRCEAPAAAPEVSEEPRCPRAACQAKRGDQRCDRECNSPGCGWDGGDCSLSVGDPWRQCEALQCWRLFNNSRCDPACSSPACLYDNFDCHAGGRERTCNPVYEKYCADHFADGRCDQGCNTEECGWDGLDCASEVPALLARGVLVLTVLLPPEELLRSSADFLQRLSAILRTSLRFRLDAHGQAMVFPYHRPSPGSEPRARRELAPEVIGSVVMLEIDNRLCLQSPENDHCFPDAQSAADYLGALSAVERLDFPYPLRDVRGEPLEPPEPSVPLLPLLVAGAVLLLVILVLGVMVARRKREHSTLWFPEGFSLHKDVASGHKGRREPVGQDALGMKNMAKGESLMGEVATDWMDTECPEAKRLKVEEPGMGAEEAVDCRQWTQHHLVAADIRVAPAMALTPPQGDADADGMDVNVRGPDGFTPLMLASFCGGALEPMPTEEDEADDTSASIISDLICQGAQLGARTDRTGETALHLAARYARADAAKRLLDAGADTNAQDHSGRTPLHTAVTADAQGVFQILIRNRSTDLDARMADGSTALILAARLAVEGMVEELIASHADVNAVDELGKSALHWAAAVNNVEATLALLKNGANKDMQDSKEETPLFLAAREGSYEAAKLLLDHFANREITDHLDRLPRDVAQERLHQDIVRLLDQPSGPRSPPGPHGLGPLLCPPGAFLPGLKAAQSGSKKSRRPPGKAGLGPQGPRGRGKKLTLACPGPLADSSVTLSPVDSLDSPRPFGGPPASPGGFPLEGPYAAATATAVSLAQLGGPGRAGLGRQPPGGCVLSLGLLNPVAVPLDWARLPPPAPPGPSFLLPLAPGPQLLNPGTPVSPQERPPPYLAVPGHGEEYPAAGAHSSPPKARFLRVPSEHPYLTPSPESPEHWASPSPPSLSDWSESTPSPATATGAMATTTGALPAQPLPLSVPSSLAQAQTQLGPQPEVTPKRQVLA
# [10] = probe aEGFR binding to arrayed compounds – biochemical, biotinylated probe, 635/667 nm fluorescence, primary screen (AID 1097); conditions: small-molecule microarray, higher = more signal;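 note: probe is a biotinylated anti-EGFR antibody binding compounds printed on slides; score combines fluorescence near 667 nm and signal to noise of each spot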
# [11] = system: Plasmodium falciparum Sir2 (PF13_0152, Sir2A); test: Plasmodium falciparum Sir2A binding compounds – biochemical, small-molecule microarray, 635 nm fluorescence, primary screen (AID 1098); conditions: fluorescence 635 nm, higher = more signal;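 note: score merges spot fluorescence intensity with its signal-to-noise ratio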
# [12] = probe aDKK1 binding to arrayed compounds – biochemical, biotinylated probe, 635/667 nm fluorescence, primary screen (AID 1099); conditions: small-molecule microarray, higher = more signal;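 note: score merges 667nm spot fluorescence with signal to noise across triplicate slides; reference of the scale not given here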
# [13] = probe aCHRDL2 binding to arrayed compounds – biochemical, biotinylated probe, 635/667 nm fluorescence, primary screen (AID 1100); conditions: small-molecule microarray, higher = more signal
# [14] = change in splice reporter luminescence, either direction, cell-based, HEK293, spliceosome inhibition project, primary screen (AID 1101); conditions: HEK293 splicing luciferase reporter, 24 h, higher = more signal, called active from +8 up or from −8 down;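 note: HEK293 cells carrying a splicing-competent luciferase reporter gene; test concentration not given here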
# [15] = target: Fibroblast growth factor 10 (Homo sapiens) (UniProt O15520); test: compounds binding fibroblast growth factor 10 – biochemical, small-molecule microarray, 635 nm fluorescence, primary screen (AID 1102); conditions: FGF10 binding, fluorescence 635 nm, higher = more signal
# Sequence of Fibroblast growth factor 10 (Homo sapiens) (O15520 whole entry, looked up): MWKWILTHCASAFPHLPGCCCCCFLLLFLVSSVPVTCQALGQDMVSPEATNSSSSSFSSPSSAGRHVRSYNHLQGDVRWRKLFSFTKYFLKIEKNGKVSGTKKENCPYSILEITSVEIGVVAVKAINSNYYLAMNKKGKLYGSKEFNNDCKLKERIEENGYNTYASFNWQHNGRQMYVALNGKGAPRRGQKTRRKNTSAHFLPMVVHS
# [16] = system: glycogen synthase kinase-3 (GSK3A per assay name; protocol says GSK3B); test: compounds binding glycogen synthase kinase-3 – biochemical, small-molecule microarray, 635 nm fluorescence, GSK3A, primary screen (AID 1103); conditions: fluorescence 635 nm, higher = more signal; note: the record names both GSK3A and GSK3B
# [17] = target: Epidermal growth factor receptor (Homo sapiens) (UniProt P00533); test: compounds binding epidermal growth factor receptor – biochemical, small-molecule microarray, 635 nm fluorescence, primary screen (AID 1104); conditions: EGFR binding, higher = more signal;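 note: score merges 667 nm emission intensity with spot signal to noise over triplicate slides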
# Sequence of Epidermal growth factor receptor (Homo sapiens) (P00533 whole entry, looked up): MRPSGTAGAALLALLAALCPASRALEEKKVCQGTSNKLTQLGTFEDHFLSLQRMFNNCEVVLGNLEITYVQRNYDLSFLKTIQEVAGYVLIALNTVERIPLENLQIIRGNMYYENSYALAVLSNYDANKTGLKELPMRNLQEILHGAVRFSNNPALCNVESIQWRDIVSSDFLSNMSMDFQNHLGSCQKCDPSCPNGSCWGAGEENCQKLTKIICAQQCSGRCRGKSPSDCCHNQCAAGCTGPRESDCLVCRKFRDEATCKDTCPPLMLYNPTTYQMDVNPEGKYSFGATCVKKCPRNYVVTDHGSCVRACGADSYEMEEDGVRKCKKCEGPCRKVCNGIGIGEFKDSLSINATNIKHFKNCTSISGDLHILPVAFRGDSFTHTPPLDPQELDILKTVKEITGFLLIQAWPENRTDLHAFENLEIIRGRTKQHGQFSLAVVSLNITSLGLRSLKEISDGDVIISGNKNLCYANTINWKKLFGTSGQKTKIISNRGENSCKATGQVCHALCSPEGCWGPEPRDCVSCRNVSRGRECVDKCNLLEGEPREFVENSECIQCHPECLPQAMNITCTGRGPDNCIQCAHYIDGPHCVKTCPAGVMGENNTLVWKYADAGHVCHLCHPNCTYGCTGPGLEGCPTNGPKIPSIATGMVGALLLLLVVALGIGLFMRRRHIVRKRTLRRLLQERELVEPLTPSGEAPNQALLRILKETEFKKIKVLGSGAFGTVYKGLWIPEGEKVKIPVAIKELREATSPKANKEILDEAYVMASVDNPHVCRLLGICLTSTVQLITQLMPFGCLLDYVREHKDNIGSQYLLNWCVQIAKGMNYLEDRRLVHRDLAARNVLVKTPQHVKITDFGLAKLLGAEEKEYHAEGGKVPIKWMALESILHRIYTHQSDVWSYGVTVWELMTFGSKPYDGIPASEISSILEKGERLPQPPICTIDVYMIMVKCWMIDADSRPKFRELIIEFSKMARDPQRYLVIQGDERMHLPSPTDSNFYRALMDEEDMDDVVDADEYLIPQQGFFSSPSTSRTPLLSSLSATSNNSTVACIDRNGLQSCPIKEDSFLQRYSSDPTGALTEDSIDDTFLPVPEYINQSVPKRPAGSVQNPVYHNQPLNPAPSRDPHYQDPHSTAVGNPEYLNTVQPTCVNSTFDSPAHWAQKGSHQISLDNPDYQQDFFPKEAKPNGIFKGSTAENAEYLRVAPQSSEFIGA
# [18] = target: Follistatin-related protein 3 (Homo sapiens) (UniProt O95633); test: compounds binding follistatin-related protein 3 – biochemical, small-molecule microarray, 635 nm fluorescence, primary screen (AID 1105); conditions: FSTL3 binding, higher = more signal;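 note: score merges emission near 667 nm and signal to noise per printed spot across three slides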
# Sequence of Follistatin-related protein 3 (Homo sapiens) (O95633 whole entry, looked up): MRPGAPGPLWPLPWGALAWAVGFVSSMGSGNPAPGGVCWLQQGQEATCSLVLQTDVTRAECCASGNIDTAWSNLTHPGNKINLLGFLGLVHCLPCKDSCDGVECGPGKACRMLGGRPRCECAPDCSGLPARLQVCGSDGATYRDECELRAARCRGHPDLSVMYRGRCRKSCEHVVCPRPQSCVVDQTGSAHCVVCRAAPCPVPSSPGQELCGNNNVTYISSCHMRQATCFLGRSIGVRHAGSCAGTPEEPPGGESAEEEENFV
# [19] = target: Dickkopf-related protein 1 (Homo sapiens) (UniProt O94907); test: small molecules binding DKK1 protein – biochemical, small-molecule microarray, 635 nm fluorescence scan, primary screen (AID 1106); conditions: higher = more signal;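 note: score merges emission near 667 nm with signal to noise over three replicate slides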
# Sequence of Dickkopf-related protein 1 (Homo sapiens) (O94907 whole entry, looked up): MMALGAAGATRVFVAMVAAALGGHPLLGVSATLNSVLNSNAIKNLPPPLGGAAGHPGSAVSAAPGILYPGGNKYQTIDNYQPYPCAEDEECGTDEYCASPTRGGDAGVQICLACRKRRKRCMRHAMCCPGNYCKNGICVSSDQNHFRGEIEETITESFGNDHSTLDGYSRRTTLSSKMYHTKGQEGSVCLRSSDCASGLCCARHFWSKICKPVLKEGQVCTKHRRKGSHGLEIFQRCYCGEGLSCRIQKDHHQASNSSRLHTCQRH
# [20] = system: Inhibin beta A chain (activin A); test: small molecules binding activin A – biochemical, small-molecule microarray, 635 nm fluorescence scan, primary screen (AID 1107); conditions: INHBA, higher = more signal;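 note: mouse activin A protein probed at 4.33 µg/mL on printed slides; score merges bound-protein fluorescence near 667 nm with spot signal-to-noise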
SMILES,composite z-score [1],z-score [2],z-score [3],z-score [4],composite z-score [5],z-score [6],composite z-score [7],composite z-score [8],composite z-score [9],composite z-score [10],composite z-score [11],composite z-score [12],composite z-score [13],z-score [14],composite z-score [15],composite z-score [16],composite z-score [17],composite z-score [18],composite z-score [19],composite z-score [20]
CC(C)=NOC[C@@H](O)COCc1ccco1,-0.697,0.848 (inactive),0.174 (inactive),0.746 (inactive),-0.151,0.358 (inactive),-0.122,0.301,-1.45,-0.147,1.21,-0.254,-0.0658,0.638 (inactive),-0.341,-1.15,-0.298,-0.628,0.421,0.912
CC(C)[Si]1(C(C)C)OCc2cc(CCCc3cc4c(c(CCc5ccccc5)n3)[Si](C(C)C)(C(C)C)OC4)nc(CCc3ccccc3)c21,0.393 and 0.722,0.873 (inactive) and 0.702 (inactive),-19.7 (active) and 0.733 (inactive),-1.25 (inactive) and 0.323 (inactive),0.227 and 0.364,2.13 (inactive) and -1.16 (inactive),-0.128 and -0.0479,-0.0022 and 0.42,-0.604 and 0.721,-0.157 and -0.0594,-1.24 and 0.202,-0.181 and -0.246,0.057 and -0.55,-1.52 (inactive) and 0.459 (inactive),-0.0405 and 0.57,-0.0221 and 0.559,0.327 and 0.456,-0.291 and 0.745,-0.106 and 0.458,0.557 and 0.0127
C=CCN(Cc1ccccc1)C(=O)C1N(CCOCCO)C(=O)C2C(C(=O)O)C3C=CC21O3 (stereo not given),-0.576 and -0.797,-1.93 (inactive) and 0.844 (inactive),-1.52 (inactive) and -0.0833 (inactive),-1.25 (inactive) and 0.225 (inactive),3.27 and 2.73,2.42 (inactive) and 1.4 (inactive),0.22 and 0.141,-3.1 and -1.88,-0.74 and -0.734,-0.323 and -0.278,0.824 and 1.03,0.0606 and -0.027,1 and 1.1,-1.11 (inactive) and -0.281 (inactive),-1.09 and -0.997,-0.419 and -0.793,-2.36 and -1.85,-2.65 and -2.12,-2.78 and -2.98,-2.4 and -2.13
COC(=O)C1=C(C)N(Cc2ccccc2)[C@]23O[C@](C(=O)OC)(C(=O)N2[C@@H]1c1ccccc1)[C@H]1CCCC(=O)[C@H]13,-0.0081 and 0.249,0.563 (inactive) and 0.21 (inactive),-1.79 (inactive) and -1.07 (inactive),-1.95 (inactive) and -0.557 (inactive),0.164 and -0.142,0.302 (inactive) and -0.824 (inactive),-0.102 and -0.132,0.0709 and 0.413,0.31 and 0.604,0.173 and -0.0497,0.355 and 0.285,0.0172 and -0.338,-0.298 and -0.45,-0.0479 (inactive) and -1.41 (inactive),0.526 and 0.72,0.201 and 0.287,0.218 and 0.506,0.336 and 0.515,0.421 and 0.508,0.518 and 0.15
